Assay [1] in a line: NCI Yeast Anticancer Drug Screen. Data for the rad50 strain (AID 155).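 Note: 0% = growth of vehicle-only cultures of the same strain.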 The note with it: S. cerevisiae rad50 strain growth inhibition, stronger effect = higher value. The method in brief: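 DNA repair mutant yeast, compound exposure, growth read-out; inhibition is taken relative to vehicle.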
Assay [2] is described as follows: NCI Yeast Anticancer Drug Screen. Data for the mec2-1 strain (AID 157). As to conditions: S. cerevisiae mec2-1 strain, stronger effect = higher value. The method in brief:
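Readout is yeast growth inhibition, normalised to vehicle-treated controls, in the mec2-1 strain exposed to compound.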

Assay [3] in a line: NCI Yeast Anticancer Drug Screen. Data for the sgs1 mgt1 strain (AID 161).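 Note: 0% = growth of cultures given vehicle only.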 As to conditions: S. cerevisiae sgs1 mgt1 strain, stronger effect = higher value. The method in brief:
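Growth of a repair-deficient yeast mutant was monitored after compound treatment and expressed as inhibition relative to vehicle-treated cultures.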

Assay [4] in a line: NCI Yeast Anticancer Drug Screen. Data for the cln2 rad14 strain (AID 165).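 Note: 0% = growth equal to vehicle treated cultures.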 As to conditions: S. cerevisiae cln2 rad14 strain, stronger effect = higher value. The method in brief:
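Relative to vehicle controls, growth inhibition of compound-treated cln2 rad14 yeast was recorded.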

Assay [5] is described as follows: NCI Yeast Anticancer Drug Screen. Data for the bub3 strain (AID 167). As to conditions: S. cerevisiae bub3 mutant strain, stronger effect = higher value. A digest of the protocol: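 In this screen, a yeast mutant lacking normal mitotic checkpoint function is challenged with compound. Relative growth versus vehicle gives the inhibition value.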
A short description of assay [6]: NCI Yeast Anticancer Drug Screen. Data for the mlh1 rad18 strain (AID 175). The note with it: S. cerevisiae mlh1 rad18 strain growth inhibition, stronger effect = higher value. The method in brief: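 Test agents were incubated with a yeast strain of defined genotype (DNA damage repair defect). Inhibition of growth was derived by comparison with vehicle-exposed cultures.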

[7] abbreviates: at 5.0 µM (retest, dose inferred, filed as 0.5).
Setting [8] is: at 50.0 µM (retest, dose inferred, filed as 5.0).

This is part of a sample that, as a whole, favours compounds with a hit. Of some 79,000 tested, about 15% had one in any assay. Unmarked numbers belong to inactive results. The source made the active and inactive calls. Cut-off read from the data, not from the text of the source: active = growth inhibition above about 70%; inactive = the rest.

Six compounds from PubChem BioAssay (NCI) can be followed below.

As to `O=C1C=CC(=O)N1c1ccccc1`, the growth inhibition in assay [1] (setting [7]) was 95% (active); in assay [1] (setting [8]), 98% (active); in assay [1] (at 50.0 µM) it was 99.3% (active); in assay [2] (setting [7]), 99% (active); in assay [2] (setting [8]) it was 99% (active); in assay [2] (at 50.0 µM) it was 99.7% (active). The growth inhibition in assay [3] (setting [7]) was 94% (active); in assay [3] (setting [8]), 99% (active); in assay [3] (at 50.0 µM), 99.4% (active); in assay [4] (setting [7]), 94% (active); in assay [4] (setting [8]), 99% (active); in assay [4] (at 50.0 µM) it was 99% (active). Further, the growth inhibition in assay [5] (setting [7]) is 99% (active); in assay [5] (setting [8]), 99% (active); in assay [5] (at 50.0 µM), 99.2% (active); in assay [6] (setting [7]), 90% (active); in assay [6] (setting [8]), 99% (active); in assay [6] (at 50.0 µM) it was 99.2% (active).

As for `O=C(c1ccccc1)C(Br)[N+](=O)[O-]` (stereo not drawn), the growth inhibition is 99% (active) in assay [1] (setting [7]); 99% (active) in assay [1] (setting [8]); 99.7% (active) in assay [1] (at 50.0 µM); 99% (active) in assay [2] (setting [7]); 99% (active) in assay [2] (setting [8]); 99.7% (active) in assay [2] (at 50.0 µM). Besides, the growth inhibition in assay [3] (setting [7]) is 99% (active); in assay [3] (setting [8]) it was 100% (active); in assay [3] (at 50.0 µM) it was 99.7% (active); in assay [4] (setting [7]) it was 93% (active); in assay [4] (setting [8]) it was 99% (active); in assay [4] (at 50.0 µM), 99.7% (active). Moreover, the growth inhibition in assay [5] (setting [7]) was 100% (active); in assay [5] (setting [8]), 100% (active); in assay [5] (at 50.0 µM), 99.8% (active); in assay [6] (setting [7]), 99% (active); in assay [6] (setting [8]) it was 99% (active); in assay [6] (at 50.0 µM) it was 99.7% (active).

For `O=C(CBr)c1ccc(OC(=O)c2ccccc2)cc1`, the growth inhibition in assay [1] (setting [7]) is 97% (active); in assay [1] (setting [8]) it was 99% (active); in assay [1] (at 50.0 µM), 45.3%; in assay [2] (setting [7]), 100% (active); in assay [2] (setting [8]), 99% (active); in assay [2] (at 50.0 µM), 13.1%. Moreover, the growth inhibition was 100% (active) in assay [3] (setting [7]); 100% (active) in assay [3] (setting [8]); 18.4% in assay [3] (at 50.0 µM); 44% in assay [4] (setting [7]); 99% (active) in assay [4] (setting [8]); -12.7% in assay [4] (at 50.0 µM). Besides, the growth inhibition is 100% (active) in assay [5] (setting [7]); 100% (active) in assay [5] (setting [8]); 45.8% in assay [5] (at 50.0 µM); 62% in assay [6] (setting [7]); 98% (active) in assay [6] (setting [8]); 74.5% (active) in assay [6] (at 50.0 µM).

On to `CC1=CC(=NC(=O)CBr)C=C/C1=N\S(=O)(=O)c1ccccc1`, for which the growth inhibition in assay [1] (setting [7]) is 65%; in assay [1] (setting [8]), 99% (active); in assay [1] (at 50.0 µM), 56.5%; in assay [2] (setting [7]), 44%; in assay [2] (setting [8]), 100% (active); in assay [2] (at 50.0 µM), 33.2%. The growth inhibition in assay [3] (setting [7]) was 46%; in assay [3] (setting [8]) it was 100% (active); in assay [3] (at 50.0 µM) it was 55%; in assay [4] (setting [7]), 42%; in assay [4] (setting [8]), 81% (active); in assay [4] (at 50.0 µM) it was 28.3%. The growth inhibition in assay [5] (setting [7]) was 46%; in assay [5] (setting [8]) it was 97% (active); in assay [5] (at 50.0 µM), 84.5% (active); in assay [6] (setting [7]), 55%; in assay [6] (setting [8]) it was 99% (active); in assay [6] (at 50.0 µM), 56.1%.

For the compound `CN(C)c1ccc(/C=C/c2ccnc3ccccc23)cc1`, the growth inhibition in assay [1] (setting [7]) was -6%; in assay [1] (setting [8]) it was 95% (active); in assay [1] (at 50.0 µM), 78.1% (active); in assay [2] (setting [7]), 0%; in assay [2] (setting [8]) it was 97% (active); in assay [2] (at 50.0 µM) it was 84.5% (active). Besides, the growth inhibition in assay [3] (setting [7]) was -1%; in assay [3] (setting [8]), 97% (active); in assay [3] (at 50.0 µM) it was 92.3% (active); in assay [4] (setting [7]), -10%; in assay [4] (setting [8]), 35%; in assay [4] (at 50.0 µM) it was -15.1%. Besides, the growth inhibition in assay [5] (setting [7]) was -1%; in assay [5] (setting [8]) it was 97% (active); in assay [5] (at 50.0 µM), 91.5% (active); in assay [6] (setting [7]), 19%; in assay [6] (setting [8]), 93% (active); in assay [6] (at 50.0 µM) it was 89.1% (active).

With `COc1ccc2c(c1)C(N)=C(c1ccccc1)C2=O`, the growth inhibition in assay [1] (setting [7]) was 14%; in assay [1] (setting [8]), 15%; in assay [1] (at 50.0 µM) it was 70.2% (active); in assay [2] (setting [7]), 16%; in assay [2] (setting [8]), 8%; in assay [2] (at 50.0 µM) it was 28.2%. Moreover, the growth inhibition in assay [3] (setting [7]) is 16%; in assay [3] (setting [8]) it was 28%; in assay [3] (at 50.0 µM), 63.1%; in assay [4] (setting [7]) it was 17%; in assay [4] (setting [8]), 10%; in assay [4] (at 50.0 µM), 0.55%. In addition, the growth inhibition in assay [5] (setting [7]) is 24%; in assay [5] (setting [8]) it was 19%; in assay [5] (at 50.0 µM) it was 59.2%; in assay [6] (setting [7]), 21%; in assay [6] (setting [8]), 9%; in assay [6] (at 50.0 µM), -31.8%.
